In the library only some 2.4% were active in any assay of this set; here they are far more common.
D2 ag-1: HTS Assay for Allosteric Agonists of the Human D2 Dopamine Receptor: Primary Screen for Agonists | HEK293 T-REx D2 cells, calcium flux agonist mode | activation, % at 2 µM | hit rate 0.53% among 340,000 | AID 485358, 2010;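 active = activation over 3 SD above normal in the single-dose calcium agonist read, cut at about 30% in these data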; note: 0% is about no effect
Target sequence (P14416 whole entry, looked up): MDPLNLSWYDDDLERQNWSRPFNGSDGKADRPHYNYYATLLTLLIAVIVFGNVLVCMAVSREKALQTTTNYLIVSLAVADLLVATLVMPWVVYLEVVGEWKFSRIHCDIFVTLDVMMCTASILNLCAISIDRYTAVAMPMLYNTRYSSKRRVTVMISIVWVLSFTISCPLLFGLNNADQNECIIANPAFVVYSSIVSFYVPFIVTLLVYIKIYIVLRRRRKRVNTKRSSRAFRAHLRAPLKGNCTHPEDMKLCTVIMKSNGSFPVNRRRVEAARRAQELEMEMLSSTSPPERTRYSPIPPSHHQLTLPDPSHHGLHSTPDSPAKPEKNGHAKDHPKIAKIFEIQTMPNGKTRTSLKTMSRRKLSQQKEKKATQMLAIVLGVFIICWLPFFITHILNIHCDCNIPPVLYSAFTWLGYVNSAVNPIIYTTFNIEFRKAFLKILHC
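Tetracycline-induced HEK293 Trex cells with D2 receptor force-coupled to calcium signaling, plated overnight at 30 C and loaded with no-wash calcium dye. Calcium flux read kinetically for 180 s after compound addition; responses flag agonists.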
D2 ag-2: Beta-Arrestin HTS for Positive Allosteric Modulators of the Human D2 Dopamine Receptor: Agonists. D(2) dopamine receptor (Homo sapiens), P14416. hit rate 0.084% among 360,000. activation, % (test concentration not listed). DiscoveRx PathHunter D2 beta-arrestin, luminescence, 90 min; 100% = 57 uM dopamine signal; in the data active = activation above about 40%; inconclusive = between about 15% and that limit
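Agonist mode: compounds alone added to overnight-plated D2 PathHunter cells for 90 min at 37 C, with 57 uM final dopamine (EC100) defining full response. Beta-arrestin recruitment detected by chemiluminescent reagent, read after 1 h at ambient temperature.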
D2 PAM-1: HTS Assay for Positive Allosteric Modulators of the Human D2 Dopamine Receptor: Primary Screen for Potentiators; HEK293 T-REx D2, calcium flux, EC20 dopamine potentiation; AID 485347, 2010; hit rate 0.34% among 340,000; potentiation, % at 10 µM; D(2) dopamine receptor (Homo sapiens), P14416;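 active = potentiation over 3 SD above the plate norm, cut at about 30% in these data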; note: 0% is about no effect
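Primary screen. Calcium kinetics in induced HEK293 T-REx D2 cells: compound pre-addition 180 s, EC20 dopamine, 180 s more.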
D2 antagonist: HTS Assay for Allosteric Antagonists of the Human D2 Dopamine Receptor: Primary Screen for Antagonists. HEK293 TREx D2 cells, calcium flux, dopamine EC80. AID 485344, 2010. hit rate 2% among 340,000. D(2) dopamine receptor (Homo sapiens), P14416. inhibition, % at 10 µM; in the data active = inhibition above about 30%; inactive = below that, where a call was filed; note: 0% is about no effect
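Read-out: kinetic calcium fluorescence (1 cycle/s) in inducible HEK293 T-REx D2 cells after an EC80 dopamine addition that followed 180 s compound preincubation. Loss of the dopamine response indicates antagonism.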
D2 PAM-2: Beta-Arrestin HTS for Positive Allosteric Modulators of the Human D2 Dopamine Receptor: Potentiators; D(2) dopamine receptor (Homo sapiens), P14416; DiscoveRx D2 beta-arrestin cells, luminescence, 90 min; 100% = 57 uM dopamine signal; potentiation, % (test concentration not listed); hit rate 0.23% among 360,000; AID 624464, 2012; in the data active = potentiation above about 50%; inconclusive = mostly about 30% to 49%
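PathHunter beta-arrestin assay in DiscoveRx D2 cells. Compounds were added with an EC20 of dopamine (50 nM final) for 90 min at 37 deg C. Luminescence was read 1 h after detection reagent, with 57 uM dopamine as the EC100 control.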
* = called active by the depositor; ? = inconclusive; nt = not tested or not shown; ! = not confirmed by another sample.

SMILES	D2 ag-1	D2 ag-2	D2 PAM-1	D2 antagonist	D2 PAM-2
CCSc1nc2n(n1)C(c1ccc(CC)cc1)C(C(=O)Nc1ccccc1OC)=C(C)N2 (stereo not given)	0	nt	5	nt	nt
OC(COc1ccccc1Cl)CN1CCN(CC(O)COc2ccccc2Cl)CC1 (stereo not given)	3	0	-16	70*	-44
Cc1ccc(OCCOCCN2CCCCC2)c([N+](=O)[O-])c1	0	-1	-1	-6	-6
Cc1nn(-c2ccccc2)c2c1N(CCCC(=O)NC(C)c1ccccc1)C(=O)CS2 (stereo not given)	1	nt	4	nt	nt
Cc1cc2n(n1)C(c1ccccc1)CC(c1ccc(Br)cc1)=N2 (stereo not given)	8	6	-2	52*	10
O=C(CCc1ccccc1)NC(=S)Nc1cccc(Br)c1	0	?	6	-5	80*
CCCC(CCC)C(=O)NC1CC(=O)N(c2ccc3c(c2)OCCO3)C1 (stereo not given)	-1	nt	-5	nt	nt
O=C1CC(=O)Nc2cc(S(=O)(=O)Nc3cccc(C(F)(F)F)c3)ccc2N1	0	2	1	30*	8
COc1ccc(Cl)cc1NC(=O)NCCN1CCCCC1	0	-2	-27	58*	-9
NC(=O)CC(NC(=O)Cc1cccc2ccccc12)c1ccc(NC2CCN(Cc3ccccc3)CC2)c([N+](=O)[O-])c1 (stereo not given)	0	-3	-3	32*	-15
Cc1ccc(N2CCN(CC(O)COc3ccccc3)CC2)cc1 (stereo not given)	0	4	-22	39*	-23
CC(=O)N1CCC2(CC1)OC(=O)C(C)=C2C(=O)Nc1ccccc1C(F)(F)F	nt	nt	-8	nt	nt
Cc1ccccc1C(=O)N1CCC(C(=O)N(CC(C)C)c2c(N)n(CC(C)C)c(=O)[nH]c2=O)CC1	0	-1	7	-24	-1
CCc1ccc(NC(=O)c2cc(CN3CCOCC3)on2)cc1	0	nt	9	nt	nt
O=C(Cc1ccc(Cl)cc1)Nc1ccc(-c2cc3ccccc3oc2=O)c(Cl)c1	0	-6	8	46*	10
CCOc1ccc(-c2c(C(=O)N/N=C(\C)c3cccs3)nnn2-c2nonc2N)cc1	4	-9	74*	-17	-5
O=[N+]([O-])c1cc([N+](=O)[O-])c(Oc2cc(F)ccc2F)cc1NN1CCCCC1	-1	-2	-9	-3	-1
O=[N+]([O-])c1c(Nc2ccc(O)cc2)cc(Cl)c2nonc12	7	0	-4	37*	-68
O=C(c1ccc2nc(N3CCCCC3)sc2c1)N1CCN(Cc2ccc3c(c2)OCO3)CC1	49*	-5	-8	8	-1
CC(C)C(=O)NC(C)C(c1cccs1)N1CCOCC1 (stereo not given)	0	-3	10	-13	7
Cc1ccc2oc(-c3cc(NC(=O)Cc4ccccc4)ccc3Cl)nc2c1	2	nt	-1	nt	nt
COc1ccc(C(CNC(=O)c2ccc3c(c2)OCCO3)N(C)C)cc1 (stereo not given)	2	-1	nt	45*	-15
CCc1cc2cc3c(cc2nc1SCC(=O)Nc1cc(C)on1)OCO3	0	-1	-2	32*	-8
CCN1C(=S)SC(=O)C1=C1C=C(C)OC(C)=C1	2	-1	4	57*	-1
COc1ccc(OC)c(CCNC(=O)CCCn2c(=O)c3cccn3c3ccccc32)c1	1	nt	-10	nt	nt
COc1ccc(C(CNC(=O)c2ccc(-c3ccccc3Cl)o2)N2CCOCC2)cc1 (stereo not given)	1	-4	-39	66*	-40
CC1(C)S[C@@H]2[C@H](NC(=O)Cc3ccccc3)C(=O)N2[C@H]1C(=O)O	1	-3	6	33*!	-12
COc1ccc(CN2CCCC(C(=O)c3ccc(SC)cc3)C2)cc1Cn1cccn1 (stereo not given)	1	-3	-18	33*	-3

Screens deposited in PubChem by National Center for Advancing Translational Sciences (NCATS).
